Screening results: PubChem, The Scripps Research Institute Molecular Screening Center
HTR5A ag: HTR5A agonists in luminescence cell assay, primary screen, counter-screen for OPRM1-OPRD1 heterodimer agonist project, full-deck HTS; 0.61% of 340,000 active; activation, % at 9.3 µM; cell-based; in the data active = activation mostly above about 9.5%, no sharp cut-off; inactive = mostly below about 7.6%;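 note: 0% = cells with vehicle only and 100% = reference agonist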
Target sequence (P47898 whole entry, looked up): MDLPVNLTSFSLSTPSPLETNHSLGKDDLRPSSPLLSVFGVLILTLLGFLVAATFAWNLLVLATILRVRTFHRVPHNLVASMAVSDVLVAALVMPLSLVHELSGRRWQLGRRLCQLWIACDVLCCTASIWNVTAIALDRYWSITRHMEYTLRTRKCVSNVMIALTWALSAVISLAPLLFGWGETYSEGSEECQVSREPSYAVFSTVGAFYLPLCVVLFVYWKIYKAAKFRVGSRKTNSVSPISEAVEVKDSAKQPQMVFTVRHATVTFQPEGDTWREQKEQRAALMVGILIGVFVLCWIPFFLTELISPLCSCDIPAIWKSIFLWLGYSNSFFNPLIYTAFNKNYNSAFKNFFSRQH
HTR5A inv ag: HTR5A inverse agonists in luminescence cell assay, primary screen, counter-screen for OPRM1-OPRD1 heterodimer inverse agonist project, full-deck HTS; 5-hydroxytryptamine receptor 5A (Homo sapiens), P47898; HTR5A cell line, inverse agonism; inhibition, % at 9.3 µM; 0.083% of 340,000 active; in the data active = inhibition mostly above about 23%, no sharp cut-off; inactive = mostly below about 18%;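 note: 0% = cells with DMSO and 100% = no-cell wells with DMSO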
OPRM1-OPRD1 inv: inverse agonists of MOR-DOR heterodimerization, primary screen, cell-based, luminescence; Mu-type opioid receptor (Homo sapiens) + Delta-type opioid receptor (Homo sapiens), …; cell-based MOR-DOR heterodimer luminescence, inverse agonism; inhibition, % at 9.3 µM; 0.21% of 340,000 active; in the data active = inhibition above about 22%, passing the limit was not always enough;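 note: 0% = cells with DMSO and 100% = wells without cells with DMSO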
OPRM1-OPRD1 ag: agonists of OPRM1-OPRD1 heterodimerization, primary screen, cell-based, luminescence; cells; activation, % at 9.3 µM; 0.3% of 340,000 active; in the data active = activation above about 18%;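 note: 0% = vehicle-treated cells and 100% = reference agonist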
Numbers without * were called inactive. Compounds with a hit are over-represented: about 1.1% of the library has one in this group of screens.

SMILES	HTR5A ag	HTR5A inv ag	OPRM1-OPRD1 inv	OPRM1-OPRD1 ag
COc1cccc(CN(C)C(=O)c2ccc(OCC(=O)N3CCOCC3)c(OC)c2)c1	-0.3	0.8	2.6	-0.6
COc1cc(C2c3cc4c(cc3OC(NCCc3ccccc3)C2C)OCO4)cc(OC)c1OC (stereo not given)	11.4*	-44.7	-1.1	0.2
COc1ccc(C(CNC(=O)c2cccc(S(=O)(=O)Nc3ccc(F)cc3)c2)N(C)C)cc1 (stereo not given)	-4.3	10.4	-20.2	3.9
CCOC(=O)c1ccc(N2N=C(C)/C(=C/C=C/c3ccco3)C2=O)cc1	-3.5	9.1	9.5	-1.9
O=C(NCC(c1ccco1)N1CCCC1)c1ccc(Cl)c(S(=O)(=O)N2CCc3ccccc32)c1 (stereo not given)	1.6	-24.3	-5.2	1.3
COCCN(CC(=O)Nc1cccc(C)c1C)C(=O)c1oc2ccccc2c1C	-5.7	14.3	9.0	-2.3
CCNC(C(=O)c1c[nH]c2c(CC)cccc12)c1ccccc1 (stereo not given)	-2.8	1.8	-9.1	1.1
Cc1ccc(C)c(NC(=S)NC(NC(=O)N(C)C)C(Cl)(Cl)Cl)c1 (stereo not given)	2.9	-7.5	-11.5	1.8
Nc1nc(NCCN2CCOCC2)nc(NCc2ccccc2)c1[N+](=O)[O-]	-1.7	-6.7	-3.1	0.6
C=C1C(C(=O)Nc2cccc(OC)c2)C1C(=O)Nc1cccc(OC)c1 (stereo not given)	-5.5	13.5	13.1	-2.0
O=C(O)CSCC(=O)N1CCN(c2ccnc3cc(Cl)ccc23)CC1	11.1*	-39.3	10.7	-2.4
COc1ccccc1C(CNC(=O)c1cccc(NS(=O)(=O)c2ccc(C)c(F)c2)c1)N(C)C (stereo not given)	0.7	-2.0	-43.6	6.8
CCCn1nc([N+](=O)[O-])c(C(C#N)c2nc3ccccc3o2)c(Cl)c1=O (stereo not given)	-1.4	6.3	10.6	-1.9
O=C(NC1CCCC(C(F)(F)F)C1)c1ccc([N+](=O)[O-])o1 (stereo not given)	14.3*	-18.7	-17.7	4.7
CCOc1ccc(-c2nonc2NC(=O)c2ccco2)cc1OCC	12.6*	-5.3	-6.0	1.2
OCC1OC2C(NC(=S)N2c2ccccc2)C(O)C1O (stereo not given)	3.6	-14.0	19.1	-4.4
C[C@H]1COC(=O)[C@@H](CC(=O)OC(C)(C)C)C/C=C\C[C@@H](CC(=O)N(CCO)Cc2ccccc2)C(=O)N1	1.7	-4.7	7.7	-1.3
C=CCN(C(=O)c1csnn1)C(C(=O)NCc1ccc(F)cc1)c1ccccc1 (stereo not given)	2.4	-5.8	10.4	-1.9
COc1ccc(-c2sc3ccc(N4CCOCC4)cc3c2C#CC2(O)CCCCC2)cc1	12.8*	-46.3	-24.6	4.4
Cc1c(Cl)sn(-c2ccc(Cl)cc2)c1=O	19.0*	-53.9	-208.0	36.4*
COc1cc2c(cc1OC)C(c1ccc(-c3ccc(Cl)c(Cl)c3)o1)=NCC2	10.6*	-2.6	-20.0	4.1
Cc1nc2cc(C(F)(F)F)ccc2n1C1CCN(CC(=O)N2CCOCC2)CC1	9.0*	0.2	8.7	-1.6
CCCc1nc2ccc(NC(=O)c3cccs3)cc2c(=O)n1Cc1ccccc1Cl	-3.4	12.6	-2.0	0.4
O=S(=O)(c1cccc(Br)c1)N1CCN(CCc2ccccc2)CC1	10.7	-28.6	-22.8	4.3
COC(=O)c1ccc(SCC(=O)NC2CCCC2)c([N+](=O)[O-])c1	-0.5	1.8	8.7	-1.6
SMILES	HTR5A ag	HTR5A inv ag	OPRM1-OPRD1 inv	OPRM1-OPRD1 ag
Cc1ccc(CSCCNC(=O)c2ccc(NS(C)(=O)=O)cc2)cc1	0.2	1.4	12.0	-2.4
CCOc1ccc(CCNC(=O)CCCn2c(=O)c3cccn3c3cccnc32)cc1OCC	1.4	-5.5	4.9	-0.9
O=C(CN1CCN(c2ccccc2O)CC1)Nc1ccc([N+](=O)[O-])cc1Br	10.9*	-30.7	-20.8	4.1
CCOC(=O)c1sc(NC(=O)CN(CC(C)C)CC(C)C)c(C(=O)OCC)c1C	13.5*	-34.2	-2.3	0.4
Cc1c([N+](=O)[O-])cc(C(=O)Nc2ccc3ncccc3c2)cc1[N+](=O)[O-]	9.5*	-35.9	-39.5	7.9
O=C(CSc1ncn[nH]1)Nc1ccc(Cl)c(Cl)c1	8.7*	5.8	15.7	-3.1
Cc1ccc(C(=O)Sc2cccccc2=O)cc1	-9.6	33.8*	39.8*	-8.8
O=C(NCC1CCN(Cc2ccccc2F)CC1)Nc1ccccc1F	-0.5	2.0	2.0	-0.4
O=C(CN1CC(c2ccccc2)CC1=O)Nc1ccc2c(c1)OCO2 (stereo not given)	13.6*	-35.8	0.2	0.0
CC(=O)Nc1nc2n(n1)C(c1ccccc1)C=C(c1ccccc1)N2 (stereo not given)	-12.4	32.0*	17.3	-3.1
COc1cccc(NC(=O)CSc2nc3c(sc4ccccc43)c(=O)n2CCCN2CCCC2)c1	0.4	-1.4	-3.4	0.7
Cc1oc(-c2cccc3ccccc23)nc1CN1CCN(c2ncnc3ccccc23)CC1	3.8	-10.6	-14.0	2.5
Cc1ccc2nc3c(c(Nc4ccc(O)cc4)c2c1)CCC3	3.0	-10.8	2.9	-0.6
C=C(C)Cn1c(CCNC(=O)C(C)(C)C)nc2ccccc21	10.4*	-4.0	4.8	-0.8
CN(C)CCNC(=O)c1cc2c(s1)-c1ccc(Cl)cc1SC2	51.5*	-201.8	-213.2	38.5*
O=C(COC(=O)c1ccc(Br)cc1)NCc1ccccc1	0.5	-3.7	5.4	-1.2
CC1CCCC/C1=N\NS(=O)(=O)c1ccc(Br)cc1 (stereo not given)	11.5*	-87.0	-16.7	2.8
O=C1CCN(C(=O)Nc2cccc(Cl)c2)N1	11.5*	18.3	2.2	-0.5
CC(C)(C)OC(=O)C[C@@H]1C/C=C\C[C@@H](CC(=O)N(CCO)Cc2ccccc2)C(=O)NC[C@H](c2ccccc2)OC1=O	11.6*	23.6	4.3	-0.7
COc1ccc(N2C(=O)CCC(C(=O)N3CCCCC3)C2c2ccc(F)cc2)cc1 (stereo not given)	4.8	-0.6	16.7	-4.0
COc1cc(C(=O)NC(=S)Nc2cccc3nc(C)ccc23)cc(OC)c1OC	30.0*	-58.6	-134.6	26.5*
CN(CC(=O)Nc1ccccc1Br)C(=O)CN1CCN(c2ccccc2Cl)CC1	-1.9	18.2	16.0	-4.1
Cc1ccc2cc(CN(Cc3ccc(F)cc3)Cc3nnnn3C3CCCC3)c(=O)[nH]c2c1	-2.6	6.8	-31.6	5.0
CCOC(=O)C(Cc1ccccc1)NC(C)=O (stereo not given)	12.2*	-23.9	9.8	-1.8
O=C(NC(c1ccc(Cl)cc1)c1c(O)ccc2ccccc12)c1ccccc1 (stereo not given)	-1.2	-2.8	9.3	-1.7
CCCC1CCC(=NNS(=O)(=O)c2ccc(C)c([N+](=O)[O-])c2)CC1 (stereo not given)	13.2*	-45.1	-7.0	1.2
